Among all 300,000 compounds or so, about 950 (0.32%) were called active. Shown is part of a subset that was picked to be rich in actives. A number with no mark means an inactive call.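 How the source made its calls: active means mean activation of at least 10% of the iron chelator positive control signal, with at least half of replicates also reaching 10%; inconclusive means mean and replicate majority disagree about reaching 10%; inactive means mean and most replicates under 10%.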

This test can be described thus: hypoxia response element reporter activation – cell-based, U2OS HRE-luciferase, luminescence, primary screen (AID 1910). As to conditions: stronger effect = higher value, screened at 7.5 µM (by protocol), normalized: DMSO 0%, desferrioxamine 100%.
Regarding `COc1ccc(C(=O)N2CCC(C(=O)Nc3ccc(C)cc3)CC2)cc1`, the activation is 0.165%.
Consider `CN(Cc1cccnc1)C(=O)c1cc(COc2ccc3ncccc3c2)on1`, for which the activation was 39.7% (active).
The same measure for `CC(C)N(c1ccccc1)c1ncnc(NCCC(=O)O)c1[N+](=O)[O-]`: 173% (active); for `Cc1ccc(OCc2cc(C(=O)N(C)CCc3ccccc3)no2)cc1C`: 4.07%; for `O=[N+]([O-])c1ccc(O)c(/C=N/Nc2ccccc2[N+](=O)[O-])c1`: 1.42%.
On to `Cn1cnc2c1c(=O)n(Cc1ccccc1C#N)c(=O)n2C`, for which the activation is -28%.
In the case of `Cc1ccc(OCCCCc2c(C)n[nH]c2C)cc1` it was 0.618%; in that of `COc1ccc(S(=O)(=O)NCC(c2ccc(C)cc2)N2CCN(C)CC2)cc1OC` (stereo not given), -0.0703%; in that of `O=C(Nc1ccc(N2CCCC2=O)cc1)c1cncc(Br)c1`, 1.53%.
The same measure for `Nc1nonc1-n1nnc(C(=O)N/N=C/c2cc(Br)ccc2O)c1CSC1=NCCS1`: 20.7% (active).
On to `CCN(CC)c1ccc(/C=N/NC(=O)CNC(=O)c2cccnc2)cc1`, for which the activation is -0.424%.
The same measure for `COc1ccccc1NC(=O)C1CCN(C(=O)c2ccc(C(C)(C)C)cc2)CC1`: 24.7% (active); for `CC(C)CN(CC(C)C)C(=O)CN1c2cccc3cccc(c23)S1(=O)=O`: -19%.
For `O=C(Nc1cccc(F)c1)c1coc(=O)c(Br)c1`, the activation is 0.54%.
As for `Nc1ccc(C(=O)Nc2ccccc2N)cc1`, the activation was 23.2% (active).
Turning to `CC1CN(C(=O)COC(=O)c2cccc(NS(=O)(=O)c3ccccc3)c2)CC(C)O1` (stereo not given), the activation is -0.538%.
Consider `COc1ccc(N(CC(=O)Nc2cc(OC)ccc2OC)S(=O)(=O)c2c(C)noc2C)cc1`, for which the activation is 10.1% (active).
The same measure for `Cc1cccc(N=C2SC(C)CN2C(=O)CN2C(=O)NC3(CCCC3)C2=O)c1` (stereo not given): 0.348%; for `Cc1c(Cl)c([N+](=O)[O-])nn1Cc1ccc(C(=O)N/N=C\c2cc(Cl)ccc2O)o1`: 49.6% (active); for `COC(=O)C1CCN(C(=O)NC2CC(=O)N(c3ccc4c(c3)OCCO4)C2)CC1` (stereo not given): 2.77%.
As to `CCCNC(=S)N1CCCC(c2nc3ccccc3[nH]2)C1` (stereo not given), the activation was 99.5% (active).
In the case of `O=C(Cc1ccc(Br)cc1)NCCc1ccccc1` it was 0.0277%; in that of `COc1ccccc1CCNC(=O)C(=O)NCCC1CCCCN1S(=O)(=O)c1cccs1` (stereo not given), 0.0341%.
The same measure for `CC(=O)c1ccc(NC(=O)C2CCCN2S(=O)(=O)c2cccs2)cc1` (stereo not given): -0.0783%; for `COc1ccccc1C1=CC(=O)CCC1`: 0.17%.
As to `CCN1/C(=C\c2ccc3ccccc3[n+]2CC)Sc2cc(C)ccc21`, the activation is 16.3% (active).
As to `CCOc1ccccc1NS(=O)(=O)c1cc2c3c(c1)C(C)C(=O)N3CCC2` (stereo not given), the activation is -0.238%.
As for `COc1ccc2c(c1)O/C(=C\c1ccccc1O)C2=O`, the activation is 3.88%.
Turning to `COc1ccc(C#Cc2c(-c3ccc(OC)cc3)oc3ccc(-c4ccc5c(c4)OCO5)cc23)cc1`, the activation is 2.6%.
For `Cc1nnc(N/N=C/C2CC=CCC2)[nH]c1=O` (stereo not given), the activation was -0.414%.
Take `N#Cc1cccc(Nc2c3c(nc4ccccc24)CCCC3)c1`: the activation was -0.204%.
For the compound `Oc1ccc(/C=N/Nc2ccc(C(F)(F)F)cn2)cc1O`, the activation is 2.36%.
In the case of `CCOc1cccc(/C=N/NC(=S)NCCN2CCOCC2)c1O` it was 0.43%.
Turning to `Cc1ccc(SCC(=O)Nc2nncs2)cc1`, the activation is -0.275%.
As for `COc1ccc(CCNC(=O)CSc2nc(-c3ccc(OC)c(OC)c3)ccc2C#N)cc1`, the activation is 225% (active).
As to `O=C(NCCCN1CCCC1=O)c1cccc(S(=O)(=O)NCc2ccccc2)c1`, the activation is -0.752%.
As to `CC(C(=O)N1CCOCC1)N1c2cccc3cccc(c23)S1(=O)=O` (stereo not given), the activation was 163% (active).
Turning to `Nc1nonc1-n1nnc(C(=O)N/N=C/c2ccccc2O)c1CN1CCCC1`, the activation is -0.146%.
In the case of `O=C(N[C@@H](Cc1ccccc1)C(=O)OCc1ccccc1)c1nc[nH]c1C(=O)NC1CCNCC1`, the activation was 1.06%.
Turning to `CCOc1ccc(CCNC(=O)COC(=O)C2CCN(c3ccc(C(F)(F)F)cn3)CC2)cc1OCC`, the activation is 0.095%.
`CS(=O)(=O)c1ccc(Cl)c(NC(=O)COC(=O)c2cccc(S(=O)(=O)N3CCCC3)c2)c1`: the activation is 0.78%.
In the case of `Cc1cccc(C(=O)OC(C)CN2CCN(C)CC2)c1` (stereo not given) it was 3.11%; in that of `Cc1cccc(C(=O)OC(C)C(=O)NC2CCCc3ccccc32)c1O` (stereo not given), -0.427%.
Regarding `CC(OC(=O)CCCc1c[nH]c2ccccc12)C(=O)Nc1ccc(S(N)(=O)=O)cc1` (stereo not given), the activation was 0.134%.
The same measure for `Cc1cccc(C(=O)OC(C)CN2CCCC2)c1` (stereo not given): 15% (active).
As to `COc1ccccc1C(=O)Nc1ccc(NC(=O)c2ccco2)c(C)c1`, the activation is 0.062%.
Regarding `C1CC1Cc1noc(CN2CCN(CC3CC3)CC2)n1`, the activation was 75.3% (active).
The same measure for `COc1ccc(-n2c(-c3ccc(OC)c(OC)c3)n[nH]c2=S)cc1`: 1.1%; for `O=C(CCCCO)c1ccc(O)c(Cl)c1`: -0.731%.
For `O=C(NCc1ccc(Cl)cc1)C(=O)NCC1CCCN1S(=O)(=O)c1cccs1` (stereo not given), the activation was -0.199%.
As to `Cc1cc(C)nc(-n2ncc3c2CC(c2ccc(C(C)C)cc2)CC3=O)n1` (stereo not given), the activation was 0.0559%.
With `O=C(Nc1ncccc1O)c1ccc(S(=O)(=O)N2CCCC2)cc1`, the activation was 4.15%.
Consider `Oc1ccc(N=Nc2nccs2)c(O)c1`, for which the activation was -0.857%.
`O=C(NCCCn1ccnc1)c1cc(-c2ccccc2)on1`: the activation was 35.8% (active).
For the compound `O=c1[nH]snc1-c1c(Cl)cccc1Cl`, the activation was -0.133%.
Regarding `CCOc1ccccc1OCC(=O)Nc1ccccc1C(=O)NC1CC1`, the activation was 0.735%.
Turning to `Cc1ccc(NC(=O)COC(=O)CNC(=O)c2ccc(Cl)cc2Cl)cc1S(=O)(=O)N1CCOCC1`, the activation was -0.357%.
Regarding `CCN1CCN(C(=O)N(Cc2ccc(Cl)cc2)S(=O)(=O)c2ccc(C)cc2)CC1`, the activation was 1.75%.
As to `COc1ccc(NC(=O)CCCC(=O)c2ccccc2)cc1`, the activation was 0.37%.
Take `CN(C)CCNC(=O)c1[nH]nc2c1CCc1ccccc1-2`: the activation was 2.68%.
For the compound `CC(=O)NCCC(=O)Nc1cc(S(=O)(=O)N2CCOCC2)ccc1N1CCOCC1`, the activation was 158% (active).
The same measure for `O=C(NC1CC1)C(Cc1ccccc1)NS(=O)(=O)c1ccccc1F` (stereo not given): -30.3%; for `CCOc1ccc(N(CC(=O)NCc2ccc(OC)cc2)S(=O)(=O)c2c(C)noc2C)cc1`: 0.179%.
In the case of `O=C(CSCc1ccc(Br)cc1)Nc1ccc(S(=O)(=O)N2CCCCCC2)cc1` it was -0.637%; in that of `COc1ccc(-c2cc(C(F)(F)F)nc(S(C)(=O)=O)n2)cc1OC`, 18.9% (active); in that of `O=C(Nc1ccc(F)c([N+](=O)[O-])c1)C1CCCO1` (stereo not given), -0.403%.
The same measure for `CC(CN1CCCCC1)OC(=O)c1ccccc1Cl` (stereo not given): -0.0657%.
In the case of `CN1CCN(c2ncc3c(n2)CC(c2ccccc2F)CC3=O)CC1` (stereo not given), the activation is -0.449%.
For `Cc1cc(Nc2ccc(Cl)cc2)nc(N2CCOCC2)n1`, the activation is 0.664%.
In the case of `COc1ccc(C(C#N)(CC(=O)O)c2cnccn2)cc1OC` (stereo not given), the activation was -0.732%.
Consider `CCCCn1c(N)c(N(CCOC)C(=O)COc2c(C)cccc2C)c(=O)[nH]c1=O`, for which the activation is -0.338%.
With `N#CC1(NC(=O)COC(=O)Cc2n[nH]c(=O)c3ccccc23)CCCCC1`, the activation was 1.1%.
The same measure for `CCCN(CCC)C(=S)Nc1cc(C(=O)OC)ccc1C(=O)OC`: 166% (active); for `COc1ccc(C(CNC(=O)c2cccc(NS(=O)(=O)c3ccc(C)c(F)c3)c2)N2CCCC2)cc1` (stereo not given): -0.102%; for `Cc1cccc(NC(=S)N2CCCC(c3nc4ccccc4[nH]3)C2)c1` (stereo not given): 0.822%.
With `Cn1ccnc1-c1nnn(-c2ccc(F)cc2)n1`, the activation was 2.61%.
In the case of `Cc1ccc2nc(SCC(=O)N3CCN(c4ccccc4)CC3)nc(=O)n2c1`, the activation was -0.536%.
In the case of `CC(C)NC(=O)NC(=O)CSc1nnc(-c2ccccc2F)n1N` it was 88% (active); in that of `C/C(=N\NC(=O)Cc1ccccc1[N+](=O)[O-])c1cccnc1`, 0.0865%.
Take `Cc1cc(C)c(C)c(S(=O)(=O)Nc2cccnc2)c1C`: the activation is -0.0811%.
In the case of `COc1cc2c(cc1OC)/C(=C/C(=O)c1ccc(NC(C)=O)cc1)NCC2` it was -0.377%; in that of `CCS(=O)(=O)c1ccc(-c2cccc(NC(=O)c3ccc(Br)o3)c2)nn1`, -0.865%.
Regarding `COc1ccc2c(c1)CCNC2Cc1ccc(OC)c(O)c1` (stereo not given), the activation is 0.872%.
Turning to `Cc1ccc(NC(=O)COc2coc(CN3CCc4ccccc4C3)cc2=O)cc1Cl`, the activation was -0.873%.
With `COc1ccc(NC(=O)CCC(=O)Nc2cc(OC)c(NC(=O)c3ccco3)cc2OC)c(OC)c1`, the activation is -0.226%.
For the compound `O=C(Nc1ccc(S(=O)(=O)Nc2ncccn2)cc1)c1cncc(Br)c1`, the activation is -1.84%.
Consider `COc1cc(OC)c(OC)cc1CN1CCN(C(=O)c2cccc3ccccc23)CC1`, for which the activation was -7.26%.
The same measure for `c1ccc(-c2nc(NCc3ccco3)c3ccccc3n2)cc1`: 0.461%; for `COc1ccc(NC(=O)C(C)N2c3cccc4cccc(c34)S2(=O)=O)c(OC)c1` (stereo not given): 0.272%.
Turning to `CC(=O)N1CCc2c(sc(NC(=O)CCS(=O)(=O)c3ccc(C)cc3)c2C(N)=O)C1`, the activation is -0.0953%.
With `COc1ccc(C(=O)Nc2ccc(C(=O)NCC3CCCO3)cc2)c(OC)c1OC` (stereo not given), the activation is -3.72%.
As for `Cc1ccc(NC(=O)NC(=O)CSc2nnc(-c3ccc(OC(F)F)cc3)n2N)c(C)c1`, the activation is 2.08%.
Consider `N#CCN(C(=O)COC(=O)C1CC2CCCC(C1)C2=O)c1ccccc1` (stereo not given), for which the activation is -0.0724%.
The same measure for `CC1CN/C(=C\C(=O)c2ccc(Br)cc2)C(=O)N1` (stereo not given): 71.1% (active); for `COc1cc(CNC2CCCC2)c(Br)cc1OCc1ccccc1`: -0.706%.
